Shown are actives, neighbours in structure and some others; about 7.3% of the full set was active somewhere.
Vaccinia Venus: vaccinia inhibition (Venus reporter); actives 0.46% (n = 330,000); AID 720580; Potency, µM (titrated, usually from 36.5 µM), for the others: top-dose activity change, negative = inhibition, most hits filed as inhibitors; Vaccinia virus Venus reporter expression, fluorescence; calls by dose curve; tested in A549 cells; further: potency means the concentration at half of the fitted maximal effect; nearly all actives have a fitted effect of over 30% in size
HCV inh: HCV inhibition; Huh7.5.1 HCVcc-Cre infection, luciferase reporter, 44 h; Potency, µM (top dose mostly 41.8 µM), without a hit: at the top dose activity change, negative = inhibition, most hits filed as inhibitors; actives 3.4% (n = 340,000); AID 651820; active means well fitted inhibition curve with a large enough effect; inconclusive means small, poorly fitted or top-dose-only effect, or another doubt; inactive means no such curve, though single readings can be large or run the other way; further: potency means the concentration at half of the fitted maximal effect
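After 44 h co-culture of compound, cells and HCVcc-Cre (~0.5 moi), substrate is added for 15 min at room temperature and luciferase measured over 15 sec. Cells were seeded at 1,000/well and pre-cultured 4 h.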
VACV mCherry inh: vaccinia inhibition (mCherry reporter); Vaccinia virus mCherry reporter infection, fluorescence; Potency, µM (top dose mostly 36.5 µM), for inactives: top-dose activity change, negative = inhibition, hits mostly inhibitors; AID 720579; actives 0.63% (n = 310,000); calls by dose curve; tested in A549 cells; further: potency means the concentration at half of the fitted maximal effect; nearly all actives have a fitted effect of over 35% in size
FMDV antiviral: antivirals against foot and mouth disease virus; FMDV antiviral cell-based qHTS; AID 1159524; Potency, µM (highest dose often 57.9 µM), for inactives: at the top dose activity change, negative = inhibition, usual class: inhibitors; actives 1.2% (n = 410,000); calls by dose curve; tested in HEK293T cells; further: read-out not given here; potency means the concentration at half of the fitted maximal effect; nearly all actives have a fitted effect of over 45% in size
HCMV inh: inhibitors of human cytomegalovirus; HFF cells, HCMV-luciferase reporter, 72 h; active compounds read low; activity change, negative = inhibition, % at 57.5 µM; actives 4.5% (n = 410,000); in the data active means activity change below about -60%; inconclusive means no clear call, values can overlap the other calls; inactive means above about -39%
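Two compound doses tested in HFFs infected with HCMV-luciferase, MOI 1 PFU/cell, 72 h at 37C. Lysate luminescence read with OneGlo; data normalized against buffer-only and 10uM Salinomycin inhibitor controls.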
Numbers without * were called inactive; i = inactive; ? = inconclusive; / = not tested or not shown; + = active, no number; [ ] = remark or other dose. On the % scale 0 is the no-effect control and ±100 the full control effect.

SMILES | Vaccinia Venus | HCV inh | VACV mCherry inh | FMDV antiviral | HCMV inh
CCCCCN1C(=O)c2cc(OC)ccc2[C@@]2(C(=O)OCC)Cc3cc(Cl)ccc3[C@@H]12 | ? | / | ? | 7.9µM* | -103*
COc1ccc(Cl)cc1NC(=O)CSc1c2c(nc3ccccc13)CCC2 | -14% | / | -14% | ? | -70*
CCOc1cccc(C(=O)Nc2cccc(-c3nnc(-c4ccc(C)cc4)o3)c2)c1 | -6% | ? | -12% | -25% | -70*
CCOC(=O)c1ccc(N2C(=O)c3[nH]nc(-c4ccc(OCC)cc4)c3C2c2ccc(OC)cc2OC)cc1 (centres undefined) | -28% | / | -30% | -20% | 8
Cc1cc(C(=O)CCl)c(C)n1-c1cccc([N+](=O)[O-])c1 | -3% | ? | i | 11µM* | -95*
Cc1ccc(C(=O)NCCN2CCN(C(=O)c3ccc(C)c(C)c3)CC2)cc1C | -6% | -25% | -15% | -1% | -1
CCC(=O)N1CCc2nc(-c3ccccc3)sc2C1 | / | -3% | / | 73% | 41
Cc1nc(-c2ccccc2)cc(N2CCCC2)n1 | / | 8.9µM* | / | 8% | 5
CCN(CC)c1ncnc2c1ncn2[C@H]1CN(Cc2ccc(OC)cc2)C[C@@H](CO)O1 | -18% | / | -18% | -10% | 18
CC(=O)N1C[C@H]2CON(C)[C@H]2C[C@H]1c1ccccc1 | -9% | / | 11% | -10% | 2
COc1cccc(CN2C(=O)C(C)N(C(=O)c3c(F)cccc3F)c3ccccc32)c1 (centres undefined) | / | 10µM* | / | 28µM* | -83*
Cc1ccc(-n2cnnn2)c2cccnc12 | -3% | 8% | -13% | 12% | 2
CCCCCc1c(-c2ccc(Br)cc2)ncn1CCc1ccccc1OC | -23% | / | -4% | ? | -104*
COc1ccc2[nH]c(=O)c(CN(CC3CCCO3)C(=O)Nc3ccc(F)cc3)cc2c1 (centres undefined) | -11% | ? | -19% | 14µM* | -31
C#CCN(C[C@@H]1[C@@H](OC(=O)Nc2c(C)noc2C)[C@@H](OC(=O)Nc2c(C)noc2C)Cn2c(=O)n(CCCCCC)c(=O)n21)S(=O)(=O)c1ccc(C)cc1 | ? | / | ? | ? | -15
N#Cc1cccc(C(=O)C(=O)N2CCC(c3ccccc3)CC2)c1 | -13% | / | ? | -6% | -14
CN1CCN(C(=O)CCn2c(=S)[nH]c3ccccc3c2=O)CC1 | -10% | / | -15% | 4% | ?
COc1ccc(NC(=O)CN(C)S(=O)(=O)c2ccc3nc(C)sc3c2)cc1Cl | -11% | / | -17% | ? | -69*
Cn1cccc1C(=O)N1CCC[C@@]2(CCN(c3ccncc3)C2)C1 | / | / | / | -6% | /
Cc1nc2ccc(N)cc2c(=O)n1Cc1ccc(Cl)cc1 | -12% | -3% | -10% | 0% | 48
c1ccc(C2(NC3=NCCO3)CCCCC2)cc1 | 4µM* | / | ? | -3% | -38
O=C(NCc1ccccc1F)c1cccc(NC(=O)N2CCSc3ncccc32)c1 | -1% | / | -6% | -26% | +
Cn1nnnc1Sc1ncnc2scc(-c3ccc(C(F)(F)F)cc3)c12 | / | / | / | 11µM* | -99*
CC(=O)Nc1cccc(NC(=O)c2cc(-c3cccnc3)nc3ccc(Cl)cc23)c1 | -6% | ? | -10% | ? | 2
CCOC(=O)c1c(NC(=O)CSc2cn(CCNC(=O)c3ccccc3OC)c3ccccc23)sc2c1CCCC2 | -5% | / | -13% | -28% | -22
SMILES | Vaccinia Venus | HCV inh | VACV mCherry inh | FMDV antiviral | HCMV inh
CCNc1ncc2nc(-c3cccs3)c(=O)n(Cc3ccc(F)cc3)c2n1 | / | / | / | 2% | /
Cc1ccc(-c2nnn(CC(=O)N(Cc3ccccc3)C(C(=O)NC(C)(C)C)c3ccncc3)n2)o1 (centres undefined) | / | ? | / | -10% | -18
Cc1ccc(NC(=O)CC2Sc3ccccc3NC2=O)c(Br)c1 (centres undefined) | -23% | / | -17% | ? | -10
Nc1cc(=O)[nH]c(=O)n1-c1cccc(F)c1 | -4% | 4% | i | -1% | -84*
Cc1[nH]c2ccccc2c1/C=N/NC(=O)c1cc(-c2ccncc2)nc2ccccc12 | / | 10µM* | / | -12% | 8
Cc1ccc(NS(=O)(=O)c2cccc3cccnc23)c(Cl)c1 | / | 9% | / | 14% | -26
CCOC(=O)c1cnc(SCc2nc(N)nc(Nc3ccccc3OC)n2)nc1N | / | / | / | / | 56
Cc1ccc(-n2c(=O)c3sc4ccccc4c3n(CC(=O)NC3CCCC3)c2=O)cc1C | -27% | / | -24% | -11% | -71*
Cc1ccc(C2=NS(=O)(=O)N(C)C(C(=O)NCc3ccccc3)=C2)cc1 | -17% | 11% | i | -21% | 23
CC1CC(C)CN(C(=S)SCc2nc(N)nc(Nc3ccccc3)n2)C1 (centres undefined) | -23%[7.34 µM] | ? | -15%[7.34 µM] | 0% | -65*
N#Cc1c(NC(=O)CSc2ncc(-c3ccccc3)n2CC2CCCO2)sc2c1CCCC2 (centres undefined) | / | 11µM* | / | 0% | -62*
CC1CCCC(C)N1/N=C/c1cccc(Br)c1 (centres undefined) | -6% | 9% | -14% | 18% | -22
Cc1ccc(S(=O)(=O)N(C)c2ccc(C(=O)NCC3CCCO3)cc2)cc1 (centres undefined) | / | 14% | / | 0% | -102*
CCN(CCO)c1ccc(Nc2cc(-c3ccc(-c4ccccc4)cc3)ncn2)cc1 | -25% | / | 32µM* | -22% | -8
Cc1ccc(C(C)NC(=S)NC2CCCCC2)cc1C (centres undefined) | / | / | / | / | -75*
COc1ccc(CN2CC(=O)N3[C@H]4c5ccc(OC)cc5OC[C@@H]4[C@H](c4ccccc4)[C@]3(C)C2=O)cc1 | -26% | ? | -18% | -13% | -2
O=C(CSc1ccc2ccccc2c1Br)Nc1cccc(S(=O)(=O)NC2=NCCCCC2)c1 | 10µM* | -22% | ? | -19% | 5
COc1ccc(S(=O)(=O)N(CC(=O)Nc2ccc(OC)cc2OC)c2ccc(Cl)cc2)cc1 | -18% | / | -24% | 3.2µM* | -25
CCOC(=O)c1cc(CC)sc1NC(=O)Cc1ccsc1 | -26% | 5.6µM* | -29% | -23% | ?
COc1ccccc1NC(=O)COC(=O)c1cc(C)oc1C | -10% | -22% | i | -4% | -79*
Cc1nn2c(C)c(C(=O)N3CCN(c4ccc(Cl)cc4)CC3)cnc2c1-c1ccc(F)cc1 | -15% | / | -7% | -6% | -7
FC(F)(F)c1cccc(CNC(=S)Nc2ccccc2)c1 | -8% | -4% | i | 18% | -72*
CC(=O)c1cccc(S(=O)(=O)Nc2ccc3nc(C)sc3c2)c1 | -8% | -19% | i | -12% | ?
CCOc1cccc(C(=O)Nc2ccc3oc(Cc4ccc(Cl)cc4)nc3c2)c1 | ? | ? | / | 8.9µM* | -60*
Cc1cccc(NC(=O)c2cccc(S(=O)(=O)N(C)c3ccccc3)c2)n1 | -15% | ? | 37% | -17% | 39
Cc1c(C(=O)Nc2ccc(Br)cc2)cnn1C | -2% | 8% | -8% | 21% | 118
COc1ccc(C2C(CN3CCOCC3)C(=O)N2c2ccccc2)cc1 (centres undefined) | -14% | 13% | -17% | -13% | -36
CCOC(=O)C1CCN(C(=O)C(=O)Nc2ccc3nc4n(c(=O)c3c2)CCCCC4)CC1 | -6% | -3% | -14% | 0% | 7
Cc1ccc(NC(=O)/C(C#N)=C/c2cc(C)n(-c3ccc(Br)cc3)c2C)cc1C | -19% | / | -9% | ? | -108*
